The nature of test [1]: qHTS assay to identify small molecule antagonists of the thyroid receptor (TR) signaling pathway - cell viability counter screen (AID 743064). Further: nearly all actives have a fitted effect of over 50% in size. Further: potency means the concentration at half of the fitted maximal effect. An outline of the steps:
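GH3.TRE-Luc rat pituitary cells dosed after 4 hr plating, co-stimulated with T3 at 1 nM final, incubated 23.5 h at 37 C. Viability measured in the same wells by CellTiter-Fluor fluorescence after 30 min further at 37 C.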

Test [2] can be described thus: qHTS assay to identify small molecule antagonists of the thyroid receptor (TR) signaling pathway (AID 743065). Further: series mostly up to about 70 µM; nearly all actives have a fitted effect of over 55% in size. An outline of the steps: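 GH3.TRE-Luc rat pituitary cells (two TREs driving luciferase) were dosed with compound, then stimulated with 1 nM T3 (final) for 23.5 h at 37 C. ONE-Glo luminescence was the read-out, with CellTiter-Fluor fluorescence as the cytotoxicity counter-screen.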
(qHTS replaces the single test concentration by a dilution series.)

The subject of test [3] is thyroid hormone receptor (rat, GH3 cells). Kind of test: qHTS assay to identify small molecule agonists of the thyroid receptor (TR) signaling pathway (AID 743066; calls by dose curve).
Test [4] is described as follows: qHTS assay to identify small molecule antagonists of the estrogen receptor alpha (ER-alpha) signaling pathway - cell viability counter screen (AID 743074; calls by dose curve;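 further: HEK293 cells carrying ER-alpha-UAS-bla reporter stimulated with 17beta-estradiol; nearly all actives have a fitted effect of over 45% in size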).
The nature of test [5]: qHTS assay to identify small molecule antagonists of the estrogen receptor alpha (ER-alpha) signaling pathway using the BG1 cell line - cell viability counter screen (AID 743081).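 Further: compound given together with 17beta-estradiol as the ER stimulus; series mostly up to about 70 µM; nearly all actives have a fitted effect of over 45% in size.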
A further test has as its target Aromatase (Homo sapiens) (UniProt P11511). Kind of test: qHTS assay to identify aromatase inhibitors (AID 743083). Further: series mostly up to about 70 µM; nearly all actives have a fitted effect of over 55% in size.
Test [6] in a line: qHTS assay to identify aromatase inhibitors - cell viability counter screen (AID 743084).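 Further: cells stimulated with testosterone during compound exposure; nearly all actives have a fitted effect of over 55% in size.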
Test [7] addresses Aryl hydrocarbon receptor (Homo sapiens) (UniProt P35869). The test can be described thus: qHTS assay to identify small molecule that activate the aryl hydrocarbon receptor (AhR) signaling pathway (AID 743085).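 Further: HG2L7.5c1 human HepG2 liver cells with stably integrated DRE-driven firefly reporter; series mostly up to about 70 µM; nearly all actives have a fitted effect of over 15% in size.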 An outline of the steps: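 HepG2 cells stably carrying a 20-DRE firefly luciferase reporter (HG2L7.5c1) treated with compound for 24 hr at 37C. Luciferase read by ONE-Glo luminescence, with CellTiter-Fluor viability read first.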

A short description of test [8]: qHTS assay to identify small molecule that activate the aryl hydrocarbon receptor (AhR) signaling pathway - cell viability counter screen (AID 743086). Further: series mostly up to about 70 µM; nearly all actives have a fitted effect of over 45% in size. An outline of the steps: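 HepG2-AhR-luc (HG2L7.5c1) cells, 4000/well, treated 24 h at 37 C with compound; viability measured as CellTiter-Fluor fluorescence after 30 min in the same wells as the luciferase read.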

The target in test [9] is Peroxisome proliferator-activated receptor gamma (Homo sapiens) (UniProt P37231). Kind of test: qHTS assay to identify small molecule agonists of the peroxisome proliferator-activated receptor gamma (PPARg) signaling pathway (AID 743094; active means well fitted activation curve with a large enough effect in the signal ratio in the repeat runs, not every such curve was filed as active; the % refers to the signal ratio). In outline:
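HEK293H PPARg-bla cells, 5 h settle at 37C/5% CO2; compound (DMSO) 17 h, 37C; B/G FRET substrate 1 h RT; fluorescence intensity read-out. qHTS format.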

A short description of test [10]: qHTS assay to identify small molecule antagonists of the peroxisome proliferator-activated receptor gamma (PPARg) signaling pathway - cell viability counter screen (AID 743194). Further: nearly all actives have a fitted effect of over 55% in size. In outline: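 Cytotoxicity counter screen in PPARg-bla HEK293H cells, same wells as reporter assay. Compounds plus 50 nM rosiglitazone (final) for 17 h at 37 C, then viability read by CellTiter-Glo luminescence.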

The nature of test [11]: qHTS assay for small molecule agonists of the antioxidant response element (ARE) signaling pathway (AID 743202; active means well fitted activation curve with a large enough effect in the signal ratio in the repeat runs, not every such curve was filed as active; the % refers to the signal ratio; further: potency means the concentration at half of the fitted maximal effect). An outline of the steps: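 HepG2 ARE-bla reporter line, 2,000 cells/well; 5 h preincubation 37 C/5% CO2; compound (DMSO) 16 h 37 C; B/G FRET substrate 2 h RT; fluorescence intensity.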
Test [12] can be described thus: qHTS assay for small molecule agonists of the antioxidant response element (ARE) signaling pathway - cell viability counter screen (AID 743203; calls by dose curve; further: nearly all actives have a fitted effect of over 55% in size). In outline:
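Luminescence read-out (CellTiter-Glo, 30 min at room temperature) measured cell viability in the same wells as the ARE beta-lactamase reporter. HepG2 ARE-bla cells were treated with compounds for 16 hrs at 37C/5% CO2.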

Test [13] can be described thus: qHTS assay for small molecule activators of the heat shock response signaling pathway - cell viability counter screen (AID 743209). Further: nearly all actives have a fitted effect of over 50% in size. In outline: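 HSE-bla HeLa; 1500 cells/well; overnight 37 C, 5% CO2; compound 5 h 37 C; LiveBLAzer B/G substrate 2.5 h RT; CellTiter-Glo 30 min RT; luminescence.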
Test [14] concerns the target Estrogen receptor (Homo sapiens) (UniProt P03372). The test can be described thus: qHTS assay to identify small molecule antagonists of the estrogen receptor alpha (ER-alpha) signaling pathway (AID 743069; active means well fitted curve in the direction sought with a large enough effect in the signal ratio in the repeat runs, not every such curve was filed as active; the % refers to the signal ratio). In outline:
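Beta-lactamase FRET fluorescence is read after 2 hr at room temperature with LiveBLAzer B/G substrate. Before that, ER-alpha-bla HEK293 cells sit 4 hr after plating, then receive compound plus 17beta-estradiol and incubate 18 hr at 37C.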

The nature of test [15]: qHTS assay to identify small molecule antagonists of the estrogen receptor alpha (ER-alpha) signaling pathway using the BG1 cell line (AID 743080; calls by dose curve;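 further: BG1 cells stimulated with 17beta-estradiol alongside compound; series mostly up to about 70 µM; nearly all actives have a fitted effect of over 25% in size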). In outline:
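Luminescence from a 4×ERE-luciferase reporter in BG1-Luc-4E2 cells served as read-out. Cells, pre-cultured 5 days in stripped-serum phenol-red-free medium, were exposed to compound with 17beta-estradiol co-stimulation for 21.5 h at 37 C.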

The target of test [16] is Peroxisome proliferator-activated receptor gamma (Homo sapiens) (UniProt P37231). The test can be described thus: qHTS assay to identify small molecule antagonists of the peroxisome proliferator-activated receptor gamma (PPARg) signaling pathway (AID 743191; calls by dose curve; further: series mostly up to about 63 µM; nearly all actives have a fitted effect of over 30% in size). In outline:
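GeneBLAzer PPARg UAS-bla HEK293H cells, 5 h post-plating, exposed to compounds 17 h at 37C. LiveBLAzer B/G FRET substrate added for 1 h at room temperature; beta-lactamase reporter read by fluorescence intensity.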

Test [17] in a line: qHTS assay for small molecule activators of the heat shock response signaling pathway (AID 743210; active means well fitted activation curve with a large enough effect in the signal ratio in the repeat runs, with a control signal flat, not every such curve was filed as active; the % refers to the signal ratio; further: series mostly up to about 63 µM). In outline: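 Beta-lactamase reporter read-out: FRET substrate fluorescence after 2.5 h at RT, following 5 h compound treatment at 37 C of HeLa cells carrying HSE-driven bla reporter; quantitative HTS format.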
In test [18] the target is Estrogen receptor (Homo sapiens) (UniProt P03372). The test can be described thus: qHTS assay to identify small molecule agonists of the estrogen receptor alpha (ER-alpha) signaling pathway (AID 743075; calls by dose curve;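 further: HEK293 GripTite cells with ER-alpha and UAS-driven beta-lactamase reporter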).
Test [19] shares this target. The test can be described thus: qHTS assay to identify small molecule agonists of the estrogen receptor alpha (ER-alpha) signaling pathway using the BG1 cell line (AID 743079). Further: nearly all actives have a fitted effect of over 20% in size.

Inconclusive results are not listed. Active and inactive are the calls of the source. Unless noted, the call rests on the fitted dose curve; in most records, active means well fitted curve in the direction sought with a large enough effect in the repeat runs; inconclusive means weak or mixed curves; inactive means no such curve, though single readings can be large; an effect the other way counts as inactive or inconclusive.

Chain of Estrogen receptor (Homo sapiens) (P03372 whole entry, looked up): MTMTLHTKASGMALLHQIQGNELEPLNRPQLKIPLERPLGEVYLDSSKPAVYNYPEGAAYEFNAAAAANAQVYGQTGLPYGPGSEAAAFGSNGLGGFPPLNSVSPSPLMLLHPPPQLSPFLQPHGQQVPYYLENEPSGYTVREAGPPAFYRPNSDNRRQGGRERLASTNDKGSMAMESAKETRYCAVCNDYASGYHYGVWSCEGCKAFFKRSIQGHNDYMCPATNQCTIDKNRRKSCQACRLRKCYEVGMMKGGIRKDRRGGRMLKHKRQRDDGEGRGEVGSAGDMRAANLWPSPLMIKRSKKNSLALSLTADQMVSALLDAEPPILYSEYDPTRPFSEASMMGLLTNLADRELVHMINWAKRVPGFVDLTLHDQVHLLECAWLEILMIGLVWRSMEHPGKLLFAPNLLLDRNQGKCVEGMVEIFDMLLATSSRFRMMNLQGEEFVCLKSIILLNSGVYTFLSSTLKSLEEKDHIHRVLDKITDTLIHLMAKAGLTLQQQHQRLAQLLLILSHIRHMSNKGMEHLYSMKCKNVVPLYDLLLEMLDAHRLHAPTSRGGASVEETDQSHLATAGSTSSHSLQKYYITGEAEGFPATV
Chain of Aromatase (Homo sapiens) (P11511 whole entry, looked up): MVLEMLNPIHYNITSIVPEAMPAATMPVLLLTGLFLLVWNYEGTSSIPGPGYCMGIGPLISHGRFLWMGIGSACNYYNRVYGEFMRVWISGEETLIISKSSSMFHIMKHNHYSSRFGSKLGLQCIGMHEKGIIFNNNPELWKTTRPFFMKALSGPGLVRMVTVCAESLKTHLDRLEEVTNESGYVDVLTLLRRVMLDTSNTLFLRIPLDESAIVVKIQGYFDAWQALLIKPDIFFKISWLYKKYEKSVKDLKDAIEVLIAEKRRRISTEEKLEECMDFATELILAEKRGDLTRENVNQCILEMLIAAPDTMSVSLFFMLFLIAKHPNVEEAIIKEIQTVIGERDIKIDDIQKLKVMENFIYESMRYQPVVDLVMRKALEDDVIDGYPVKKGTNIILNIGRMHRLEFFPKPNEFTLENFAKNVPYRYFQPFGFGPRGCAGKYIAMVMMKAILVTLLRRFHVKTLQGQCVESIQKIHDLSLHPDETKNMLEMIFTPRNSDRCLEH
Chain of Peroxisome proliferator-activated receptor gamma (Homo sapiens) (P37231 whole entry, looked up): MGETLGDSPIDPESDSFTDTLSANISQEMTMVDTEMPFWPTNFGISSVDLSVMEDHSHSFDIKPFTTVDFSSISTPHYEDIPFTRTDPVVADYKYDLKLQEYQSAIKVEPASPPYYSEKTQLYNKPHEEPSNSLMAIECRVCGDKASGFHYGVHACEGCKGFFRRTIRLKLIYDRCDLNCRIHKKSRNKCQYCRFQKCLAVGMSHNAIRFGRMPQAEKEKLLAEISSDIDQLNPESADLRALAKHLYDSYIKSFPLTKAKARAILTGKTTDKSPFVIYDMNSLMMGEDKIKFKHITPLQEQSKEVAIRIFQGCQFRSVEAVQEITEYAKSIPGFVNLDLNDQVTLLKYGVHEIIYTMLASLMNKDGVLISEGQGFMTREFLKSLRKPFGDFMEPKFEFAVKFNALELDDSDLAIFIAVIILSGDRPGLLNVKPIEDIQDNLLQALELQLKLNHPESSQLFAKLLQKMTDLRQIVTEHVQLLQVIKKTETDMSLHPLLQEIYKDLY
Chain of Aryl hydrocarbon receptor (Homo sapiens) (P35869 whole entry, looked up): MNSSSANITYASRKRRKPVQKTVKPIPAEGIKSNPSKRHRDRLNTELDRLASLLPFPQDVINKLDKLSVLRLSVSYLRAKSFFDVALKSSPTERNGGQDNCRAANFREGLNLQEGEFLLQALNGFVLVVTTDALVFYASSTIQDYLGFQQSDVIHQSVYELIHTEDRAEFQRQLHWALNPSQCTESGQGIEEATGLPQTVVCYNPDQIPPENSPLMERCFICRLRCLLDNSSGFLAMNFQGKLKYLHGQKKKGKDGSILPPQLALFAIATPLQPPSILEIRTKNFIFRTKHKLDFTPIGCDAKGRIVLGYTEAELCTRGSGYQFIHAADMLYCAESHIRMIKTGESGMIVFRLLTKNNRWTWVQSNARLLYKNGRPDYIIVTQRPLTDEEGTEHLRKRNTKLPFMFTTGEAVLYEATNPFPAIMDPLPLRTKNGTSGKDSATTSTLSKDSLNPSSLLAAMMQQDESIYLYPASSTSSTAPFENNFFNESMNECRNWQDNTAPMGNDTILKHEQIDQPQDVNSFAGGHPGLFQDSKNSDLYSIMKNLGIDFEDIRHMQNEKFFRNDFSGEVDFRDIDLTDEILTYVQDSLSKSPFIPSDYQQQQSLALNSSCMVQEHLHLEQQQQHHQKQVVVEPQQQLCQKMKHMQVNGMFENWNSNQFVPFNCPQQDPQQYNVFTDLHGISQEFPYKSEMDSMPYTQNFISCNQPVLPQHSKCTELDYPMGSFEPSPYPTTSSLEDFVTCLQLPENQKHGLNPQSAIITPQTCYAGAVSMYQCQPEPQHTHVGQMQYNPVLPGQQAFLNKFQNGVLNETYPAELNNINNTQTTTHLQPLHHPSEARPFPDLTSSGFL

As to `COC(CC(C)CCCC(C)(C)O)OC` (stereo not given), the Potency result (in test [1]; in test [2]; in [3]; in test [4]; in [5]; with Aromatase (Homo sapiens)) was “inactive” each time. For the same compound, the Potency result in test [6], in test [7], in [8], in test [10], in test [11] and in [12] was “inactive” throughout. Also, in test [13], the Potency result is “inactive”. For the same compound, in test [9], the compound was classed as inactive.

For `CC(C)N=C=NC(C)C`, the Potency result in [1], in test [2], in [3], in [14], in test [4] and in [15] was “inactive” in each case. Also, the Potency entry (in test [5]; with Aromatase (Homo sapiens); in test [6]; in [7]; in test [8]; in test [16]) was “inactive” in each case. Moreover, the Potency entry in test [10], in test [11], in test [12], in test [13] and in test [17] was “inactive” each time. Further, the result in [9] was inactive.

In the case of `Cc1ccc(S(=O)(=O)NC(=O)NC2CCCCC2)cc1`, the Potency entry in test [1], in [2], in [3], in test [14], in test [4] and in [18] was “inactive” in each case. Further, the Potency entry (in test [19]; in [5]; with Aromatase (Homo sapiens); in [6]; in [7]; in [8]) was “inactive” each time. In addition, the Potency entry in [16], in [10], in test [11], in [12] and in test [13] was “inactive” throughout. In addition, the call in [9] was inactive.

In the case of `CC1CCc2nccnc21` (stereo not given), the Potency result in test [1], in [2], in test [3], in test [14], in test [4] and in test [18] was “inactive” in each case. The Potency entry (in [19]; in test [5]; in the test with Aromatase (Homo sapiens); in [6]; in test [7]; in test [8]) was “inactive” each time. Moreover, the Potency result in test [10], in test [11], in test [12], in test [13] and in [17] was “inactive” in each case. Also, the compound was classed as inactive in [9].

Turning to `Nc1ccc(N=Nc2ccc(N)cc2)cc1`, the Potency in [1] was 24.3 µM (active); in test [11], 2.43 µM (active). The Potency result in test [2], in test [3], in [14], in [4], in [18] and in test [19] was “inactive” throughout. Further, the Potency result (in test [15]; with Aromatase (Homo sapiens); in test [7]; in test [12]; in test [13]; in test [17]) was “inactive” in each case. Moreover, the call in [9] was inactive.

In the case of `COC(=O)c1sccc1S(N)(=O)=O`, the Potency result in test [1], in test [2], in test [3], in [14], in [4] and in [18] was “inactive” each time. Further, the Potency result (in [19]; in [5]; in the test with Aromatase (Homo sapiens); in [6]; in test [7]; in test [8]) was “inactive” each time. Further, the Potency result in test [10], in test [12], in test [13] and in [17] was “inactive” throughout.

In the case of `CC(C)C1CCC(C(=O)N[C@H](Cc2ccccc2)C(=O)O)CC1` (stereo not given in full), the Potency result in test [1], in test [2], in test [3], in [14], in test [4] and in test [18] was “inactive” throughout. Besides, the Potency entry (in test [19]; in test [5]; with Aromatase (Homo sapiens); in test [6]; in test [7]; in [8]) was “inactive” throughout. Besides, the Potency result in test [10], in [12], in [13] and in [17] was “inactive” in each case.

In the case of `COc1ccc(CCN(C)CCCN2CCc3cc(OC)c(OC)cc3CC2=O)cc1OC`, the Potency result in test [1], in test [2], in test [3], in [14], in test [4] and in [18] was “inactive” each time. The Potency entry (in [19]; in test [5]; in the test with Aromatase (Homo sapiens); in test [6]; in [7]; in test [8]) was “inactive” each time. Further, the Potency result in test [10], in [12] and in [13] was “inactive” throughout.

Source of the values: PubChem BioAssay (Tox21).
